Measured values reported in PubChem BioAssay AID2552 (National Center for Advancing Translational Sciences (NCATS), 2010).
Active and inactive are the calls of the source. No rule for the calls is given here.

Molecular target: Thyroid hormone receptor beta (Homo sapiens) (UniProt P10828)
Experiment: Irreversible Binding Assay for Inhibitors of the Interaction of Thyroid Hormone Receptor and Steroid Receptor Coregulator 2
Settings: TRb LBD-SRC2 peptide FP after dialysis, at 100 µM
Description: NIH Molecular Libraries Probe Production Network [MLPCN] NIH Chemical Genomics Center [NCGC] MLPCN Grant: DK058080 Assay Provider: R. Kip Guy, St. Jude Children's Research Hospital NCGC Assay Overview: Thyroid receptor (TR) regulates many homeostatic processes including basal metabolism, cardiovascular function, body weight, and lipid trafficking. TR modulators are potential therapeutics for obesity and hyperlipidemias but current thyroid analogs have undesirable side effects, particularly cardiac stimulation. To identify whether inhibitors irreversibly block the interaction of TR with the steroid receptor coregulator 2 (SRC2), a fluorescence polarization assay was used (Arnold et al., 2006). […]
NCGC Assay Protocol Summary: One milliliter TRb (1 uM) was incubated with DMSO (4 %), SRC2-2 peptide (100 uM) or compound (100 uM) for 3 hr in assay buffer (20 mM Tris hydrochloride, pH 7.4, 100mM NaCl, 10% glycerol, 1mM EDTA, 0.01% NP-40, 1mM DTT, 1uM T3 and 4% DMSO). […] The protein samples were concentrated using a 10K spin filter column (Amicon Ultra, Millipore) and then quantified by Bradford analysis. For each sample, 20 uL assay buffer containing 2 uM TRb and 40 nM SRC2 Texas Red probe was incubated in a 384 well plate for 3 hr at ambient temperature and read by an Envision (Perkin Elmer) to detect fluorescence polarization of SRC2-2 Texas Red (555 nm excitation and 632 nm emission). […]

Chain of Thyroid hormone receptor beta (Homo sapiens) (P10828 whole entry, looked up): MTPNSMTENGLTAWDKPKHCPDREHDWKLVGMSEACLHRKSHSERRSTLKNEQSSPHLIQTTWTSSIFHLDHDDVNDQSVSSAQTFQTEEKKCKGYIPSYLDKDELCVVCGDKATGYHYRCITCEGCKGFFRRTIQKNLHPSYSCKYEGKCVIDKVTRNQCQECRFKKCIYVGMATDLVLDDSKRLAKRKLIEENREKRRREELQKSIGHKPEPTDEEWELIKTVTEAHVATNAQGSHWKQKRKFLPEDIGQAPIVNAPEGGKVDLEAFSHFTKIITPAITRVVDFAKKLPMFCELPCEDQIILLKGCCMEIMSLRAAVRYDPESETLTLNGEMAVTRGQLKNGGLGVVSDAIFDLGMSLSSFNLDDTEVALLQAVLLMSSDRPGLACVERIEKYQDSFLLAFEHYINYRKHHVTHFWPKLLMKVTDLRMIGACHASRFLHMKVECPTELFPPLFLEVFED

| Structure (SMILES) | activity change, negative = inhibition |
| --- | --- |
| CC1(C)C2CCC1(C)C(NC(=O)COC(=O)c1ccc(S(C)(=O)=O)c([N+](=O)[O-])c1)C2 (stereo unspecified) | -96% (active) |
